The whole screen tested about 360,000 compounds, of which about 5,000 (1.4%) were called active. For the sample, actives were picked, then their nearest neighbours and some compounds at random. A number with no mark means an inactive call.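 The calls were made as follows: active = inhibition of 50% or more, scaled per plate between neutral and stimulator controls; inactive = the rest.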

A word on the inhibition: it is the change of the read-out against control, counted positive when it falls.

A short description of the assay: mitochondrial permeability transition pore inhibitors, primary screen, biochemical, isolated mouse mitochondria, absorbance (AID 602449).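 Also: 0% = DMSO wells given calcium and 100% = 1 mM EGTA wells.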 The note with it: Ca2+ swelling absorbance, 30 min, at 10 µM, active compounds read high.
With `CN1CCN(c2ccc([N+](=O)[O-])c(Sc3nc4ccccc4[nH]3)c2)CC1`, the inhibition is -0.9%. Consider `COc1cccc(NC(=O)C(Sc2nnnn2C)c2ccccc2)c1` (stereo not drawn), for which the inhibition was -1.4%. Consider `N/C(=N\S(=O)(=O)c1cc(C(F)(F)F)cc(C(F)(F)F)c1)c1cccs1`, for which the inhibition was 35.4%. In the case of `COc1cccc(-c2cnc3c(NC(C)=O)cc(-c4cc(F)ccc4OC)cn23)c1`, the inhibition is -0.3%. In the case of `Cc1ccc(C)c(S(=O)(=O)n2cnc3ccccc32)c1` it was -3.1%; in that of `Cc1ccc(-c2nc(C)sc2CC(=O)OCC(=O)Nc2c(F)cccc2F)cc1`, 0.8%; in that of `O=C(Cc1c(F)cccc1Cl)Nc1ncc([N+](=O)[O-])s1`, 61.9% (active). The result for `Cc1cc([N+](=O)[O-])c(NC2CCCCC2)c([N+](=O)[O-])c1` reads 0.6%.

Turning to `COc1cccc(CNS(=O)(=O)c2ccc3c(c2)CC(C)N3C(=O)C2CCC2)c1` (stereo not drawn), the inhibition is 90.4% (active). Take `CCN1C(=O)[C@@H]2[C@@H](c3ccc(-c4cccc(Cl)c4)cc3)N3CCC[C@@]3(C(=O)OC)[C@@H]2C1=O`: the inhibition was -1%.

In the case of `C=CCN(N=Nc1cccc([N+](=O)[O-])c1)c1cccc([N+](=O)[O-])c1`, the inhibition was 2.6%. In the case of `Cc1cccc(NC(=O)Nc2cccc(Oc3c(F)c(F)c(F)c(F)c3F)c2)c1` it was 93.2% (active); in that of `CCOC(=O)Cn1c2c(c(-c3ccccc3OC)cc1=O)CCCC2`, -1.1%; in that of `Cc1ccc(OCC(=O)N2CCN(S(=O)(=O)c3ccc(Cl)s3)CC2)cc1C`, 2.3%. The result for `Brc1ccccc1/C=N/Nc1nc2ccccc2o1` reads 1.1%. Regarding `NS(=O)(=O)c1ccc(NC(=S)N2CCCC2)cc1`, the inhibition was -0.2%. In the case of `Cc1c(C)c(C)c(S(=O)(=O)N2CCC3(CC2)OCCO3)c(C)c1C` it was -0.6%; in that of `CCCc1nc2scc(-c3ccc(C)cc3)c2c(=O)n1N`, 89.9% (active); in that of `CC(=O)Nc1cccc(-c2nc3ccccc3s2)c1C`, -0.5%. In the case of `C/C(=N\Nc1ccc(S(N)(=O)=O)cc1[N+](=O)[O-])c1cccs1` it was 2.3%. In the case of `Cc1nc(CNS(=O)(=O)c2cc([N+](=O)[O-])ccc2C)cs1` it was 0.4%. With `CCOC(=O)Nc1ccc2c(c1)N(C(=O)CCCl)c1ccccc1[S@]2=O`, the inhibition is -1.2%. Turning to `CC1CN(C(=S)Nc2ccc(S(N)(=O)=O)cc2)CC(C)O1` (stereo not drawn), the inhibition is -0.5%.

For the molecule `COc1ccc(N2CCN(C(=O)CCc3nc(-c4ccc(C)cc4)no3)CC2)cc1`, the inhibition is -0.2%. In the case of `Cc1[nH]n(-c2cccc(Cl)c2)c(=O)c1-c1ccc(Cl)cc1` it was 102% (active).

In the case of `CN(C)C(CNC(=O)c1cccc(S(=O)(=O)Nc2ccc(Br)cc2)c1)c1ccco1` (stereo not drawn), the inhibition was -0.5%. As to `Cc1ccc(N(Cc2cc(=O)[nH]c3ccccc23)C(=O)CCl)cc1`, the inhibition is -0.5%. The result for `Nc1ncnc2c1ncn2[C@@H]1O[C@H](CNCc2cccn2-c2nccs2)[C@@H](O)[C@H]1O` reads -2.5%; that for `O=[N+]([O-])c1cc(Br)c(O)c(/C=N/Nc2nc3ccccc3s2)c1`, 82.3% (active). The result for `CCOC(=O)c1cc2cc(-c3c(C(=O)OCC)oc4cc(O)cc(O)c4c3=O)ccc2o1` reads 50.9% (active). In the case of `COc1ccc(C(C)C)cc1S(=O)(=O)Nc1ncn[nH]1` it was -0.4%; in that of `c1ccc(C(=NNc2nc3ccccc3s2)c2ccccn2)cc1`, 0.3%; in that of `CCN(Cc1ccncc1)C(=O)CCc1ccccc1`, 4%. With `CCOC(=O)C1CCCN(S(=O)(=O)c2ccc(-n3cnnn3)c(C)c2)C1` (stereo not drawn), the inhibition is 0.9%.

For `CNS(=O)(=O)c1ccc(C(=O)NCC(=O)NCCc2ccc3c(c2)OCCO3)cc1`, the inhibition was -1.7%. For `Cc1cc(C)cc(OCC(=O)Nc2nc3ccc([N+](=O)[O-])cc3s2)c1`, the inhibition is 50.4% (active). The result for `O=C(C1CCC1)N1CCc2cc(S(=O)(=O)NCc3cccnc3)ccc21` reads -1.1%.

Turning to `Cc1cc(S(=O)(=O)N2CCOCC2)ccc1OCC(=O)Nc1cccc(C(F)(F)F)c1`, the inhibition was -0.9%. The result for `CCOC(=O)c1sc(NC(=O)CSc2nc(C)cc(C(F)(F)F)n2)c(C#N)c1C` reads 13.1%; that for `CNC(=O)Nc1cc(C(C)(C)C)no1`, -2.3%. In the case of `CC(C)(CCl)C(=O)Nc1ccc(Sc2ccc(F)cc2)cc1` it was 73.1% (active); in that of `Fc1cc(Br)ccc1NC(=S)Nc1cccnc1`, 12.7%; in that of `O=C(Cc1cccc2ccccc12)NNC(=O)Nc1ccc(Cl)cc1`, 72.6% (active). Consider `O=C(c1cccc(F)c1)N1CCN(c2ccc([N+](=O)[O-])c3cccnc23)CC1`, for which the inhibition was 0.3%. The result for `Cc1cc(C)c(NC(=O)CSc2nc3ccncc3[nH]2)c(C)c1` reads -1.3%. In the case of `COc1ccccc1N(C(=O)Cn1nnc2ccccc21)C(C(=O)NCc1ccco1)c1ccc(C)o1` (stereo not drawn) it was 4%.

On to `CC(=O)Nc1cc(-c2ccc(N3CCN(C)CC3)cc2)cn2c(-c3cccc(C(=O)N(C)C)c3)cnc12`, for which the inhibition is 0.5%. In the case of `O=C(NNC(=O)c1csc(-c2cccnc2)n1)Nc1ccc(Cl)cc1` it was 56.5% (active); in that of `CN(Cc1cccs1)C(=O)Cc1c[nH]c2ccccc12`, 0.8%; in that of `CCN1C[C@@H]2[C@@H]3C(=O)N(C)C(=O)[C@@H]3[C@](C)(C1=O)N2C(=O)c1ccccc1`, -0.4%. Take `Cc1cc(N2CCCC2)ccc1NC(=O)COc1ccc(Cl)cc1`: the inhibition is -0.2%. The result for `COC(=O)C(Cc1c[nH]c2ccccc12)NC(=O)CCNC(=O)c1ccco1` (stereo not drawn) reads -1%; that for `Cc1nc(SCC(=O)NC2CCCCC2C)c(C#N)c(C)c1C` (stereo not drawn), 0.8%; that for `COCCN1C(=O)C(=O)/C(=C(/O)c2ccc(S(=O)(=O)N3CCCCC3)cc2)C1c1ccc(OC)c(OC)c1` (stereo not drawn), -0.3%.

As to `CC1=C(C(=O)N(C)C)CC(CC(=O)NCCc2ccccn2)C(=O)N1CCC1=CCCCC1` (stereo not drawn), the inhibition was -0.3%.

Consider `O=C(CSc1ccc(C(F)(F)F)cc1[N+](=O)[O-])NCCOc1ccccc1`, for which the inhibition was 18%. In the case of `COc1ccc(CC(=O)NC2CCSc3ccccc32)cc1OC` (stereo not drawn) it was -1.7%. In the case of `CC(CNc1ccc([N+](=O)[O-])cc1)NC(=O)c1ccccc1Br` (stereo not drawn) it was 0%. In the case of `CCC(C(=O)NCc1ccc(OC)cc1)n1nc(C)n2c(cc3occc32)c1=O` (stereo not drawn) it was 0.5%; in that of `Cc1ccc2c(c1)C1CN(C)CCC1N2C(=O)c1ccccc1NS(=O)(=O)c1ccc(F)cc1C` (stereo not drawn), -0.2%. On to `CC1=C(C)CC(C(=O)NC(C)CCc2ccccc2)C(C(=O)O)C1` (stereo not drawn), for which the inhibition is -1.3%. In the case of `CCCCCCCCCCCCN1C(=O)CSC1c1cccnc1` (stereo not drawn) it was 62.4% (active); in that of `O=C(Oc1ccccc1Cl)c1ccc(N2CCOCC2)c([N+](=O)[O-])c1`, 9.1%.

Regarding `O=C(CCN1C(=O)C2CCCCC2C1=O)Nc1ccc(OC(F)F)cc1` (stereo not drawn), the inhibition is -2%. The result for `O=C(NNS(=O)(=O)c1ccc(F)cc1)c1ccc([N+](=O)[O-])cc1Cl` reads -0.9%; that for `O=S(=O)(Nc1ccccc1Br)c1cccs1`, 1.3%. The result for `Cc1nc2nc(SCC(=O)c3ccccc3)[nH]c2cc1Br` reads 9.9%; that for `CN1CCN(CCNC(=O)Nc2ccc([N+](=O)[O-])cc2)CC1`, 93.8% (active). The result for `O=C1c2ccccc2C(Nc2ccc3c(c2)OCCO3)N1Cc1ccco1` (stereo not drawn) reads 3%; that for `CC(=O)Nc1ccc(NS(=O)(=O)c2cc(C)sc2C)cc1`, 0.5%; that for `O=C(Nn1cnc2ccccc2c1=O)c1ccc(F)cc1Cl`, 0.6%. Take `CCc1cccc(NC(=O)COC(=O)c2cc(=O)c3ccccc3o2)c1`: the inhibition was 0.9%. Consider `NNc1nc2c(Cl)cccc2s1`, for which the inhibition is -0.9%. In the case of `CC(C)(CNC(=O)Cc1ccc(Cl)cc1Cl)N1CCOCC1` it was 1.9%; in that of `COc1ccc2oc(-c3cccc(NC(=O)CSc4ccc(Cl)cc4)c3)nc2c1`, 86.6% (active). For `Cc1cccc(C(=O)Nc2ccc(Oc3cnccn3)cc2)c1`, the inhibition is 0.7%. With `O=c1c2ccccc2nc2n1C(CSc1ccc(Cl)cc1)CN2` (stereo not drawn), the inhibition was -1.7%. The result for `NS(=O)(=O)c1ccc2nc(NC(=O)C3=COCCO3)sc2c1` reads -0.6%; that for `Cc1cc(C(=O)CSc2nc(N)cc(=O)[nH]2)c(C)n1-c1cccc(F)c1`, 63.2% (active).

`O=C(CNC1CCCCC1)NCC1(c2ccccc2)CCCC1`: the inhibition is -0.9%.

As to `COc1ccc(C(=O)OCC(=O)Nc2cccc(C(C)=O)c2)cc1OC`, the inhibition is -2%. In the case of `CCCCCCNCCn1cnc2c(N)ncnc21` it was -0.8%; in that of `CC/C(O)=C1\C(=O)CC(C)(C)CC1=NCCc1nc2ccccc2[nH]1`, -1.5%. Turning to `COC(=O)/C(C#N)=C/c1occc1C`, the inhibition is 1.6%. The result for `O=C(COc1ccccc1F)NNC(=O)c1cc(Br)ccc1Cl` reads -1.8%; that for `COc1cccc(CNc2nc(NCc3ccccc3OC)nc3ccsc23)c1`, 94.6% (active); that for `CCOC(=O)c1c(NC(=O)Cn2nc(C(F)(F)F)cc2C)sc2c1CCC2`, 4%. With `Cc1cc(C)cc(NC(=S)NCc2ccc(F)cc2)c1`, the inhibition was 50.1% (active). For `CCOC(=O)c1ccc(NC(=O)CCn2c(=O)oc3ccccc32)cc1`, the inhibition was 0.1%.

As to `COc1cc(C2C(N3C(=O)c4ccccc4C3=O)C(=O)N2c2ccc(C)c(C)c2)cc(OC)c1OC` (stereo not drawn), the inhibition is 3%. In the case of `Cc1ccc(N(CCC(=O)O)S(=O)(=O)c2cccc(C(F)(F)F)c2)cc1` it was 1.1%; in that of `O=C(NCCN1C(=O)S/C(=C\c2cccnc2)C1=O)c1cccc(OC(F)F)c1`, 2.4%.

Take `O=C(NCCOc1ccccc1Cl)C(=O)Nc1ccccc1`: the inhibition is -1.3%.

Turning to `O=C(/C=C(O)/C=C/c1ccc(O)cc1)/C=C/c1ccc(O)cc1`, the inhibition was 75.2% (active). As to `CCc1cc(C(=O)OC)c(NC(=O)CC2Sc3ccc(C(F)(F)F)cc3NC2=O)s1` (stereo not drawn), the inhibition was 3.8%. In the case of `S=C(Nc1ccc(Br)cc1)NC1CCN(Cc2ccccc2)CC1` it was 3.1%; in that of `C=CCSc1nsc(NC(=O)Nc2cccc(C(C)=O)c2)n1`, 97.4% (active). The result for `COc1ccccc1NC(=O)CCSc1nnc(-c2ccc(O)cc2)o1` reads -1.6%.

The values are drawn from PubChem BioAssay AID602449 (Sanford-Burnham Center for Chemical Genomics, 2012).
